Data published in PubChem BioAssay (NCATS).
Several values for one entry are separate records, joined by “and”; a condition that tells them apart may be missing. Identical values can stand only once. Results filed as inconclusive are left out. A number with no mark means an inactive call. Activity calls are given as the source filed them. The call rests on the fitted dose curve.

Legend:
[1] = target: Bile acid receptor (Homo sapiens) (UniProt Q96RI1); experiment: qHTS assay for small molecule agonists of farnesoid X receptor signaling (AID 588527); settings: HEK293T FXR-UAS-bla, beta-lactamase ratio, 16 h; activation: hits give high values;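 further: series mostly up to about 77 µM; 0% = vehicle basal and 100% = reference agonist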
In short: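 Read-out: beta-lactamase reporter fluorescence with CCF4 substrate in GeneBLAzer FXR-UAS-bla HEK293T cells, after 16 h compound exposure at 37 C. Response scaled between DMSO basal (0%) and chenodeoxycholic acid at 100 uM (100%).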

[2] = target: Peroxisome proliferator-activated receptor delta (Homo sapiens) (UniProt Q03181); experiment: qHTS assay for small molecule agonists of peroxisome proliferator-activated receptor delta signaling (AID 588534);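 further: 0% = DMSO basal wells and 100% = positive control agonist at 10 µM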
In short: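 Agonist-mode qHTS; reporter cells, 5 hrs 37 C pre-incubation; compound titration, 18 hrs 37 C; CCF4 dye, 2 hrs RT; fluorescence read. EC50/efficacy via Hill fit.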

Sequence of Bile acid receptor (Homo sapiens) (Q96RI1 whole entry, looked up): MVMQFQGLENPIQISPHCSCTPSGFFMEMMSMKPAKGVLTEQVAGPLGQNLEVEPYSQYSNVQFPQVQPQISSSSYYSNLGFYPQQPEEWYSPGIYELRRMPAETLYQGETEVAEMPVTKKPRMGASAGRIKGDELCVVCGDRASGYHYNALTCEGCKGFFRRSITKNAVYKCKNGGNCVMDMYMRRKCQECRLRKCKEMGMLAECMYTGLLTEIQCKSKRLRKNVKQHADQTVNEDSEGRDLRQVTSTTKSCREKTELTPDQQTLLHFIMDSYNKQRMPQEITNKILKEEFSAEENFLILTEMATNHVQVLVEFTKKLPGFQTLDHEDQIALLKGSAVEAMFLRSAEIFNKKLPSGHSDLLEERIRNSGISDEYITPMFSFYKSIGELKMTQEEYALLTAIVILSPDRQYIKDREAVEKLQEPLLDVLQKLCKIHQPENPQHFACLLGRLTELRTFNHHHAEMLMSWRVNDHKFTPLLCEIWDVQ
Sequence of Peroxisome proliferator-activated receptor delta (Homo sapiens) (Q03181 whole entry, looked up): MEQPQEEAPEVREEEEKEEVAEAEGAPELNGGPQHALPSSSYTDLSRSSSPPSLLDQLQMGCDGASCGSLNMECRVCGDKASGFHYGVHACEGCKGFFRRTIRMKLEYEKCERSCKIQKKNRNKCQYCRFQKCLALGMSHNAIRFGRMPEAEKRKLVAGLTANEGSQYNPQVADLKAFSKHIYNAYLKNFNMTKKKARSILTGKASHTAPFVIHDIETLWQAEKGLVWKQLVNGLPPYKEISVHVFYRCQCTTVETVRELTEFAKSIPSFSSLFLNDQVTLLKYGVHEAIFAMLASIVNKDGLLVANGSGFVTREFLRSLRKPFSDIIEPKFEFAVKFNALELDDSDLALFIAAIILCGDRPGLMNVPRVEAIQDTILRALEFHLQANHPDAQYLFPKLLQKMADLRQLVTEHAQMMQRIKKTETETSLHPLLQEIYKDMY

With CC1=CC(=O)CC(C)(C)C1(O)/C=C/C(C)=C\C(=O)O (stereo not drawn) the activation [1] was -3.19% and the outcome [2] was “inactive”.

C=C[Si](OCCOC)(OCCOC)OCCOC was tested, and the activation [1] was -1.57% and the outcome [2] was “inactive”.

In the case of C=CC(=O)OCCCCCCOC(=O)C=C, the activation [1] is reported as -0.189% and the outcome [2] is reported as “inactive”.

CCCCOCCO was tested, and the activation [1] was -0.315% and -0.896% and 3.38% and the outcome [2] was “inactive”.

With CCCCO the activation [1] was 0.769% and 0.512% and the outcome [2] was “inactive”.

Cc1cc(C)cc(N)c1 was tested, and the activation [1] was -1.69% and the outcome [2] was “inactive”.

In the case of CCCCCCCCCCCCCCCCCCN, the activation [1] is reported as 1.62% and the outcome [2] is reported as “inactive”.

For CC(C)CCOC(=O)/C=C/c1ccccc1, the activation [1] was -2.58% and the outcome [2] was “inactive”.

With CC(=O)N(CCN(C(C)=O)C(C)=O)C(C)=O the activation [1] was 1.43% and the outcome [2] was “inactive”.
